# Source: PubChem BioAssay AID1508600 (Functional Genomics Laboratory (NCATS/FGL), 2020)
# In all, about 53,000 sequences went through this assay and about 3,700 (7%) were called active. Only a selection was taken, and actives are over-represented in it overall. Unmarked numbers belong to inactive results.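 Rule for the calls: active = gene knockdowns whose robust z-score for IL-1 alpha signal is at least 2 or at most -2, so actives lie on both sides; inactive = the rest.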
# Experiment: Components of the Cytosolic LPS Sensing Pathway: Gene Identification via Genome-wide siRNA Screen;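 note: robust z of the log signal after scaling to non-targeting control siRNA wells of the plate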
# Conditions: RAW264.7 macrophages, IL-1a HTRF, actives lie on both sides, screened at 100 nM (by protocol), cells primed 5 h with Pam3CSK4 first
# Method in brief: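 IL-1a HTRF of supernatants after 24 hour LipidA transfection of Pam3CSK4-primed (5 hours) RAW264.7 cells, 48h post-siRNA transfection (100 nM). Scores: percent of plate negative-control median, then log-based robust z-score.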
row,Sequence,z-score
1,GCCAUUCUAACUCUGCCUCTT against Olfr639,0.232
2,CCAGGAUUACAUCCGGACATT against Srbd1,-0.379
3,GGGUACAAAGCAACAUUGGTT against Disp1,4.2 (active)
4,CCCUCUAUCCUUAAACCAUTT against Erg28,-0.549
5,GGAGAAAGGUGGUUUGGUATT against Sap30bp,-2.85 (active)
6,GGUUGUUAGAGAUUUGACCTT against Kctd12,-0.208
7,GGUUGUCUGGAAUUUCCAUTT against Immp2l,3.81 (active)
8,CCCUCAAUGGCCUCAAACUTT against Elavl3,-1.29
9,GCAGGCUACCUCUAAUCCATT against Slc23a3,-0.241
10,GGUACUGGCAUGGUGACAATT against Mmp11,-2.52 (active)
11,CCGGCUUAUGCUCAACUUCTT against Bpifb1,0.29
12,GGUGUCUGCUUCUUCAAAGTT against Slc25a26,-2.33 (active)
13,CGAUCAAAAAAAUCGUGUGTT against Cfap97,0.587
14,GUGGAAAUGUACUUCUCUGTT against Olfr257,0.435
15,GCUACAUCGCUCUUAUAGCTT against Foxl1,0.0236
16,CCGUGGACUAUAACAACUCTT against Mgat5b,1.61
17,CCUAACGGUCAGAAGUUGATT against Ccng1,0.39
18,GGCAUGAUGUUCAUGGAUATT against Nup62,-2.04 (active)
19,GCUUAUUCCCAGGAGACCATT against Dmrtc2,-0.764
20,GGACAUAUUUCCAACAUGUTT against Mob3b,-1.34
21,GGGCAAUGGAAGAAUUCCUTT against BC030500,-1.69
22,AGGACUAGGGAUCCUAAUUTT against Ubl5,-0.74
23,GGAAGAAUCGUUUAUGACATT against Ppp4r2,0.73

row,Sequence,z-score
1,GGACCAAGGGUUCAUAGCATT against Wdr35,-0.137
2,GGCCUUGUAUGAAUUAUUUTT against Sqle,2.18 (active)
3,GGAAGGAUAUGAGAAUUUCTT against Nt5c3,2.51 (active)
4,GCAGCUCUAGGUGUUCAGUTT against Gjc3,0.955
5,GCGAAAGCAGCUGUCGGAATT against Nkx3-1,0.324
6,CGGUAAUCAUUGCUGUUCUTT against H2-K1,1.05
7,GGAAAGUUAAUGCACAUUUTT against Hmg20a,-1.68
8,GGUACAUUGGCAUUGUGAATT against Hnrnpf,0.525
9,GGAUAUCAUCGUGUUUAUUTT against Vps45,0.612
10,CCAAUGUGCGAGCAAAGAUTT against Arid5a,2.48 (active)
11,CCAAAUGACUUUGGUCCUATT against Vax2,0.576
12,GGAAUCUGCUAUGCUUAAATT against Rdh16f2,-1.84
13,GGUCCACUUAGUGGCUUAATT against Atp5pb,-0.227
14,GGGUGUACCUUAUGUAUUATT against Prpf4,1.03
15,GGAAAAGCUGGAGGAAGACTT against Tef,0.525
16,CCUGAUGUAACUAUAAACATT against Adam32,-0.107
17,GAAGAAGGAAAAAAACCCATT against Sec61b,-1.19
18,GGAAGAAGCCUUUUGAGUGTT against Peg3,1.39
19,GGACCAAGAACCAGCAAUGTT against Defb6,-0.69
20,GGUUUGUGGUGAACUUUCATT against Lgals9,0.707
21,GGAGAUGGUCUCAUUAAGCTT against Psmd13,-1.25
22,GGAUUUCCUUGGUUCUUUUTT against Mylip,0.145
23,GGCUUCCUCAAGAACUUUCTT against Acly,0.0643

row,Sequence,z-score
1,CCGCCUGGAUAAUUAUGAUTT against Cltc,0.309
2,GUUUGAUGAUCACUGGGUCTT against Aqp2,1.6
3,GGAUCCACAGUCAUUCAGATT against Sike1,1.13
4,GGACACUAUGCAAUCACCCTT against Rnf216,-0.481
5,GGUACCUUAAACUCAUGAATT against Ifnb1,0.773
6,GGUUGGUAGGAUGGACAAGTT against Rab11b,2.45 (active)
7,GCACUUAGUCCUACAUGACTT against Fut1,-1.21
8,GGGAAUUCUAUUCAACACUTT against Rps6ka5,-0.478
9,GGAUCAUUCUGUGAACAAGTT against Ly6h,1.52
10,CCAGUUUCAGAUCAGAUUATT against Zfp747,0.729
11,CCUAAACUCACUCUUGUGUTT against Chrna6,-0.000677
12,GGACUAUAGAUCCUAAGUCTT against Kcnab2,-0.246
13,CGGACUUACCAAAAGCGCATT against Lss,3.16 (active)
14,CCGCGUCUGUAUUUGAUAUTT against Sccpdh,1.68
15,GGCAAGAAAGGACCAAUGGTT against Cln8,0.206
16,CGCAUUUCGAAUAAAGACATT against Mettl22,-0.546
17,GGCUGAUUCAUUUGGGAACTT against Olfr9,0.805
18,GGCGAGUCUACGUGACACUTT against Arrb1,0.701
19,GCCAAUGAAAGAGACGUAGTT against Fam81a,-0.421
20,GGACUAUCUUUAUGAUGUGTT against Ush1c,-0.164
21,GCGUGGAUUACAUUUCUCUTT against Depdc1a,0.392
22,GGAGCAUCAUUUUAACACUTT against Tubd1,0.925
23,GCCCUCAGGUGGUUCUUAATT against Heatr3,0.443
